Data: PubChem BioAssay AID1159580 (chemical genetic matrix, 2015)
The whole screen tested about 5,500 compounds, of which about 2,000 (36%) were called active. Inconclusive results (about 18%) are left out. No stated cut-off is given here; in the data, active means normalized growth mostly below about 0.91 (no sharp cut-off); inconclusive means no clear call, values can overlap the other calls; inactive means mostly above about 0.92. The list shows a part of the results.

Test: chemical genetic growth profiling, strain panel (AID 1159580);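 further: tested at 20 µM; growth read once vehicle control cultures reached saturation at 30 °C; 1 = growth at the plate median or of vehicle wells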
Conditions: growth OD

Measured: normalized growth

Clc1ccc(COC(Cn2ccnc2)c2ccc(Cl)cc2Cl)c(Cl)c1 (configuration not stated)
active: S. cerevisiae deletion strains, locus YJR075W, strain HOC1, stronger effect = lower value 0.0654 | S. cerevisiae deletion strains, locus YKL009W, strain mrt4, stronger effect = lower value 0.0991 | S. cerevisiae deletion strains, locus YKL068W, stronger effect = lower value 0.0685 | S. cerevisiae deletion strains, locus YKL085W, strain MDH1 (second series), stronger effect = lower value 0.0665 | S. cerevisiae deletion strains, locus YKL085W, strain MDH1, stronger effect = lower value 0.0665 | S. cerevisiae deletion strains, locus YKL160W, strain elf1, stronger effect = lower value 0.0826 | S. cerevisiae deletion strains, locus YKL190W, strain CNB1, stronger effect = lower value 0.046 | S. cerevisiae deletion strains, locus YKR001C, strain vps1, stronger effect = lower value 0.0634 | S. cerevisiae deletion strains, locus YKR026C, strain gcn3, stronger effect = lower value 0.0698 | S. cerevisiae deletion strains, locus YKR091W, strain srl3, stronger effect = lower value 0.0616 | S. cerevisiae deletion strains, locus YLL001W, strain dnm1, stronger effect = lower value 0.0638 | S. cerevisiae deletion strains, locus YLL026W, stronger effect = lower value 0.0593 | S. cerevisiae deletion strains, locus YLL041C, strain sdh2, stronger effect = lower value 0.0595 | S. cerevisiae deletion strains, locus YLR027C, strain aat2, stronger effect = lower value 0.0575 | S. cerevisiae deletion strains, locus YLR039C, strain RIC1, stronger effect = lower value 0.0754 | S. cerevisiae deletion strains, locus YLR058C, strain SHM2, stronger effect = lower value 0.0389 | S. cerevisiae deletion strains, locus YLR102C, strain apc9, stronger effect = lower value 0.0667 | S. cerevisiae deletion strains, locus YLR113W, strain HOG1, stronger effect = lower value 0.128 | S. cerevisiae deletion strains, locus YLR221C, strain rsa3, stronger effect = lower value 0.0643 | S. cerevisiae deletion strains, locus YLR258W, strain gsy2, stronger effect = lower value 0.0636 | S. cerevisiae deletion strains, locus YLR262C, strain YPT6 (second series), stronger effect = lower value 0.0835 | S. cerevisiae deletion strains, locus YLR262C, strain YPT6, stronger effect = lower value 0.0925 | S. cerevisiae deletion strains, locus YLR268W, strain sec22, stronger effect = lower value 0.0664 | S. cerevisiae deletion strains, locus YLR320W, strain mms22, stronger effect = lower value 0.087 | S. cerevisiae deletion strains, locus YLR330W, strain CHS5, stronger effect = lower value 0.0522 | S. cerevisiae deletion strains, locus YLR342W, strain FKS1 (second series), stronger effect = lower value 0.0607 | S. cerevisiae deletion strains, locus YLR342W, strain FKS1, stronger effect = lower value 0.0655 | S. cerevisiae deletion strains, locus YLR357W, strain rsc2, stronger effect = lower value 0.124 | S. cerevisiae deletion strains, locus YLR370C, strain arc18, stronger effect = lower value 0.064 | S. cerevisiae deletion strains, locus YLR371W, strain rom2, stronger effect = lower value 0.0643 | S. cerevisiae deletion strains, locus YLR384C, strain iki3, stronger effect = lower value 0.0632 | S. cerevisiae deletion strains, locus YLR418C, strain cdc73, stronger effect = lower value 0.104 | S. cerevisiae deletion strains, locus YML016C, strain PPZ1, stronger effect = lower value 0.0516 | S. cerevisiae deletion strains, locus YML032C, strain rad52, stronger effect = lower value 0.0665 | S. cerevisiae deletion strains, locus YML120C, strain ndi1, stronger effect = lower value 0.0587 | S. cerevisiae deletion strains, locus YML124C, strain tub3, stronger effect = lower value 0.058 | S. cerevisiae deletion strains, locus YMR058W, strain fet3, stronger effect = lower value 0.0613 | S. cerevisiae deletion strains, locus YMR078C, strain ctf18, stronger effect = lower value 0.0692 | S. cerevisiae deletion strains, locus YMR125W, strain sto1, stronger effect = lower value 0.0759 | S. cerevisiae deletion strains, locus YMR129W, stronger effect = lower value 0.0593 | S. cerevisiae deletion strains, locus YMR205C, strain PFK2, stronger effect = lower value 0.0878 | S. cerevisiae deletion strains, locus YMR223W, strain ubp8, stronger effect = lower value 0.0663 | S. cerevisiae deletion strains, locus YMR231W, strain pep5, stronger effect = lower value 0.171 | S. cerevisiae deletion strains, locus YMR263W, strain SAP30, stronger effect = lower value 0.062 | S. cerevisiae deletion strains, locus YMR307W, strain GAS1, stronger effect = lower value 0.107 | S. cerevisiae deletion strains, locus YNL067W, strain RPL9B, stronger effect = lower value 0.0502 | S. cerevisiae deletion strains, locus YNL071W, strain lat1, stronger effect = lower value 0.0615 | S. cerevisiae deletion strains, locus YNL128W, strain TEP1, stronger effect = lower value 0.0612 | S. cerevisiae deletion strains, locus YNL153C, strain GIM3, stronger effect = lower value 0.0486 | S. cerevisiae deletion strains, locus YNL183C, strain NPR1, stronger effect = lower value 0.00703 | S. cerevisiae deletion strains, locus YNL209W, strain ssb2, stronger effect = lower value 0.0642 | S. cerevisiae deletion strains, locus YNL233W, strain BNI4, stronger effect = lower value 0.0542 | S. cerevisiae deletion strains, locus YNL248C, strain rpa49, stronger effect = lower value 0.0801 | S. cerevisiae deletion strains, locus YNL250W, strain rad50, stronger effect = lower value 0.0712 | S. cerevisiae deletion strains, locus YNL271C, strain bni1, stronger effect = lower value 0.0673 | S. cerevisiae deletion strains, locus YNL298W, strain CLA4, stronger effect = lower value 0.0653 | S. cerevisiae deletion strains, locus YNL307C, strain MCK1, stronger effect = lower value 0.0672 | S. cerevisiae deletion strains, locus YNL322C, strain KRE1 (second series), stronger effect = lower value 0.0752 | S. cerevisiae deletion strains, locus YNL322C, strain KRE1, stronger effect = lower value 0.0472 | S. cerevisiae deletion strains, locus YNR049C, strain mso1, stronger effect = lower value 0.0611 | S. cerevisiae deletion strains, locus YNR052C, strain pop2, stronger effect = lower value 0.0593 | S. cerevisiae deletion strains, locus YOL006C, strain TOP1, stronger effect = lower value 0.0836 | S. cerevisiae deletion strains, locus YOL012C, strain htz1 0.185 | S. cerevisiae deletion strains, locus YOL147C, strain pex11, stronger effect = lower value 0.059 | S. cerevisiae deletion strains, locus YOR001W, strain rrp6, stronger effect = lower value 0.0687 | S. cerevisiae deletion strains, locus YOR061W, strain CKA2, stronger effect = lower value 0.0316 | S. cerevisiae deletion strains, locus YOR069W, strain VPS5, stronger effect = lower value 0.052 | S. cerevisiae deletion strains, locus YOR070C, strain gyp1, stronger effect = lower value 0.061 | S. cerevisiae deletion strains, locus YOR080W, strain dia2, stronger effect = lower value 0.0651 | S. cerevisiae deletion strains, locus YOR083W, strain WHI5, stronger effect = lower value 0.0643 | S. cerevisiae deletion strains, locus YOR106W, strain vam3, stronger effect = lower value 0.0643 | S. cerevisiae deletion strains, locus YOR136W, strain idh2, stronger effect = lower value 0.0723 | S. cerevisiae deletion strains, locus YOR144C, strain elg1, stronger effect = lower value 0.0556 | S. cerevisiae deletion strains, locus YOR184W, strain ser1, stronger effect = lower value 0.0771 | S. cerevisiae deletion strains, locus YOR231W, strain MKK1, stronger effect = lower value 0.112 | S. cerevisiae deletion strains, locus YOR265W, strain rbl2, stronger effect = lower value 0.0604 | S. cerevisiae deletion strains, locus YOR270C, strain vph1, stronger effect = lower value 0.0973 | S. cerevisiae deletion strains, locus YOR290C, strain snf2, stronger effect = lower value 0.0739 | S. cerevisiae deletion strains, locus YOR316C, strain cot1, stronger effect = lower value 0.0648 | S. cerevisiae deletion strains, locus YPL051W, strain arl3, stronger effect = lower value 0.0665 | S. cerevisiae deletion strains, locus YPL055C, strain LGE1, stronger effect = lower value 0.0731 | S. cerevisiae deletion strains, locus YPL078C, strain atp4, stronger effect = lower value 0.0694 | S. cerevisiae deletion strains, locus YPL106C, strain sse1, stronger effect = lower value 0.128 | S. cerevisiae deletion strains, locus YPL240C, strain hsp82, stronger effect = lower value 0.0639 | S. cerevisiae deletion strains, locus YPL241C, strain CIN2, stronger effect = lower value 0.0503 | S. cerevisiae deletion strains, locus YPL256C, strain CLN2, stronger effect = lower value 0.129 | S. cerevisiae deletion strains, locus YPR119W, strain clb2, stronger effect = lower value 0.0606 | S. cerevisiae deletion strains, locus YPR141C, strain kar3, stronger effect = lower value 0.0743 | S. cerevisiae deletion strains, locus YPR163C, strain tif3, stronger effect = lower value 0.079 | S. cerevisiae deletion strains, locus YPR167C, strain met16, stronger effect = lower value 0.0606 | S. cerevisiae deletion strains, strain wtn01, stronger effect = lower value 0.0603 | S. cerevisiae strains, strain wild type, stronger effect = lower value 0.0493
